ST2 IL33 inh: blocks human ST2 binding to IL-33; AlphaLISA ST2-Fc/biotin-IL-33 interaction, 1 h; 2.3% of 78,000 active; Q01638; AID 1259354; inhibition, % for hits at 17 µM; in the data active = inhibition above about 30%
Target sequence (Q01638 whole entry, looked up): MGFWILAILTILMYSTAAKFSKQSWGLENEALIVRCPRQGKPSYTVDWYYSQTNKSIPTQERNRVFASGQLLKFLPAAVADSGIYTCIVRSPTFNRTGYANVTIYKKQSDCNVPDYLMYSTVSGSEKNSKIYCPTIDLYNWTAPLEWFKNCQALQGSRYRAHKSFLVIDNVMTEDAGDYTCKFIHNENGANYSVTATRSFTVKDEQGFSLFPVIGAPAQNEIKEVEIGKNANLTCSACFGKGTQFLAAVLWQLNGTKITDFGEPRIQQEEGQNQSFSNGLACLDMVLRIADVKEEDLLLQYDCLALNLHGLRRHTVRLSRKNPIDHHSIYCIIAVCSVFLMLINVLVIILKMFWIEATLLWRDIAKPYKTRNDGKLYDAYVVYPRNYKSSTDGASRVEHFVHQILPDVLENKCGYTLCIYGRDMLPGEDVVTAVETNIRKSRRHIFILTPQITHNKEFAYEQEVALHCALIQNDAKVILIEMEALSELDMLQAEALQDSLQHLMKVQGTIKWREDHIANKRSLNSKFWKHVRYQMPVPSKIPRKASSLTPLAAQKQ
Each line names hits and unclear results; the compound was inactive in the other large screens. The sample as a whole holds a higher share of hits than the screen did.

Oc1c(C=Nc2cccc(F)c2)[nH]c2ccc(Br)c(Cl)c12	ST2 IL33 inh 32%
Cn1c(=O)c2c(ncn2CC(=O)Nc2ccccn2)n(C)c1=O	none
COc1cc(CN2CCN(c3cccc(C)c3C)CC2)cc([N+](=O)[O-])c1O	none
Cc1cc(C)c(/C=C/C(=O)c2cccs2)c(C)c1	ST2 IL33 inh 44.0%
N#Cc1c2c(c(NCCCO)n3c1nc1ccccc13)CCC2	ST2 IL33 inh 31.0%
CCc1ccc(S(=O)(=O)N=C2C=C(Nc3ccc(O)cc3)C(=O)c3ccccc32)cc1	ST2 IL33 inh 91%
Clc1ccc2c(c1)C1CC(c3ccccc3)=NN1CO2 (configuration not stated)	none
Cc1cc(C)n2c(Br)c(CSc3nc4ccccc4[nH]3)nc2n1	none
CN(C)CCOC(=O)c1ccc(N2Cc3ccccc3C2=N)cc1	none
Cc1ccc(Cl)cc1NS(=O)(=O)c1ccc2[nH]c(=O)c(=O)[nH]c2c1	none
O=C(CSc1nc(-c2ccc(F)cc2)[nH]c1-c1ccc(F)cc1)NCc1ccco1	none
COc1ccc2c(c1)CCC1C2CC[C@@]2(C)C1CC[C@@H]2NCCCCCCN1C(=O)C=CC1=O (some centres not stated)	ST2 IL33 inh 46%
Clc1cccc(CN2CCCCCC2)c1	none
COc1ccc(C2(C(N)=O)CCCC2)cc1OC	none
O=C(Nc1cccc(-n2cccn2)c1)C1CCCN1C(=O)c1ccccn1 (configuration not stated)	none
COc1ccccc1/C=C1\N=C(c2cc([N+](=O)[O-])cc([N+](=O)[O-])c2)OC1=O	none
O=C(Nc1c(C(=O)O)oc2ccc(Cl)cc12)c1ccc(C(F)(F)F)cc1	none
COc1ccc(C2=NN(CN3C(=O)C(=O)c4ccccc43)C(c3cccc([N+](=O)[O-])c3)C2)cc1 (configuration not stated)	ST2 IL33 inh 39.0%
NC(=O)CSc1nnc2c(n1)[nH]c1ccccc12	none
Cc1ccc(NS(=O)(=O)c2ccc3[nH]c(=O)c(=O)[nH]c3c2)c(Cl)c1	ST2 IL33 inh 37.0%
COCCOC(=O)c1c(C)oc2ccc(OC(=O)c3ccc(Br)cc3)cc12	none
Cc1cc(-c2cc(NC3CCNCC3)nc3[nH]ccc23)c(=O)[nH]c1C	ST2 IL33 inh 38%
COCc1ccc(C(=O)N2CCCC(CCC(=O)NCc3ccccc3Cl)C2)o1 (configuration not stated)	none
CCOC(=O)C1=C(N)Oc2cc(C)oc(=O)c2C1c1cccc(F)c1 (configuration not stated)	none
O=C(Nc1sc2c(c1C(=O)NCC1CCCO1)CCCC2)c1ccccc1Br (configuration not stated)	none
CCCCC(=O)Nc1ccc(NC(=O)c2ccccc2I)cc1OC	none
Brc1ccc(C2=CSC3=NCCN23)cc1	none
CCOc1ccc(/C=C2/OC(=O)c3c2cc(C)[nH]c3=O)cc1OC	ST2 IL33 inh 51%
CCc1cn[nH]c1C1CCCN(C(=O)c2nn3cc(C)cnc3c2Cl)C1 (configuration not stated)	none
Cc1nc2ccccc2c(=O)n1CC(=O)NCc1ccccc1	none
CCc1ccc(NC(=O)CSC2N=CN=N2)cc1 (configuration not stated)	none
O=C(CSc1nnc(-c2ccc3c(c2)OCCO3)o1)N1CCc2ccccc21	none
COc1ccc(C2CCN(Cc3ccc(Sc4nncn4C)o3)c3ccccc3S2)cc1C (configuration not stated)	ST2 IL33 inh 31%
Cc1c(OC(=O)N2CCOCC2)ccc2c(=O)c(-c3nc4ccccc4s3)coc12	none
Cc1c(N=Cc2ccc(Cl)o2)c(=O)n(-c2ccccc2)n1C	none
CCc1ccc(N=Cc2cccc([N+](=O)[O-])c2O)cc1	none
CCCc1cc(C(=O)N2CCC(C(=O)O)CC2)n[nH]1	none
COc1cccc(N2CCN(C3CCC(C)C3)CC2)c1 (configuration not stated)	ST2 IL33 inh 31%
CCOc1cc(/C=C2/SC(=Nc3ccccc3)NC2=O)ccc1OC	none
CCOc1ccc(NC(=O)C(Cc2ccccc2)N2C(=O)c3ccccc3C2=O)cc1 (configuration not stated)	none
CC(C)N=C(NS(=O)(=O)c1cccs1)c1ccccc1	none
COc1ccc(OCc2nc(C#N)c(N3CCC(C(N)=O)CC3)o2)cc1	none
COc1cccc(NC(=O)c2ccc(=O)n(Cc3ccc(F)cc3)c2)c1	none
O=[N+]([O-])c1ccc(N2CCOCC2)cc1NCCCO	none
O=C1NC(=Nc2cccc(Cl)c2Cl)S/C1=C/c1ccco1	none
CC(C)(C)n1cnc2cc(NCc3ccncc3)ccc21	none
CC1CC(C)CN(CC(=O)Nc2c3c(nc4ccccc24)CCC3)C1 (configuration not stated)	none
Cc1ccc(S(=O)(=O)N(Cc2ccc([N+](=O)[O-])cc2)C(C)(C)C)cc1	none
O=C(O)CN1C(=O)S/C(=C\c2ccco2)C1=O	ST2 IL33 inh 74.0%
CC1=C(C(=O)OCCc2ccccc2)C(c2ccc(Cl)cc2)NC(=O)N1 (configuration not stated)	none
O=C(O)c1cccn1Cc1cccc(Cl)c1	none
COc1cc2c(cc1CN1CCN(Cc3ncccc3C)CC1)OCO2	none
CCn1c(CN2CCc3nc(C)n(C)c(=O)c3CC2)nc2ccccc21	none
N#Cc1cccc(NC(=S)N[C@H]2CO[C@H]3[C@@H]2OC[C@@H]3n2nnnc2Oc2ccc(-n3ccnc3)cc2)c1	none
